Measurements: PubChem BioAssay (NCATS)
Inconclusive results are not listed. For some of these results: Entries with a potency or affinity are not part of this list. Activity calls are given as the source filed them. Unless noted, how the calls were made is not given here.

Key:
[1] = Ebola virus entry assay, green fluorescence channel
[2] = Ebola virus entry assay, blue channel fluorescence
[3] = Ebola virus entry assay, ratio channel
[4] = Ebola virus entry assay, reporter ratio channel; Channel type: primary
[5] = Ebola virus entry assay, blue channel (ratio component)
[6] = qHTS assay for measurement of the activity of small molecule inhibitors on Zika virus induced Caspase-3 activity in human iPSC derived neural progenitor cells (hNPCs) (AID 1224857; active means well fitted inhibition curve with a large enough effect; further: % of control where 0% means no effect; nearly all actives have a fitted effect of over 65% in size); conditions: hNPCs ZIKV-induced caspase-3/7, Caspase-Glo luminescence, 6 h; series mostly up to 45.7 µM
How it was run: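 Values are percent inhibition of virus-induced caspase-3/7 signal, scaled between uninfected cells and ZIKV-infected cells. Infection used 2 FFU/cell for 6 h after 1 h compound exposure.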
Wherever efficacy is given: 0% is about no effect.

CCNC(=O)NCCCOc1cccc(CN2CCCCC2)c1
inactive: efficacy [1] 42.2% | outcome [2] | outcome [3] | outcome [4] | outcome [5]

COP(=S)(OC)Oc1ccc(S(N)(=O)=O)cc1
inactive: efficacy [1] -39.4% | outcome [2] | outcome [3] | outcome [4] | outcome [5] | Potency [6]

CCCCCC(=O)O[C@]1(C(C)=O)CC[C@H]2[C@@H]3CCC4=CC(=O)CC[C@]4(C)[C@H]3CC[C@@]21C
inactive: efficacy [1] 74.4% | outcome [2] | outcome [3] | outcome [4] | outcome [5]

C[C@]12CCC(=O)C=C1CC[C@@H]1[C@@H]2CC[C@@]2(C)[C@H]1CC[C@]2(O)C(=O)CO
inactive: efficacy [1] 55.8% | outcome [2] | outcome [3] | outcome [4] | outcome [5]

C#C[C@]1(O)C=C[C@H]2[C@@H]3CCC4=CC(=O)CC[C@@H]4[C@H]3CC[C@@]21CC
inactive: efficacy [1] 51.7% | outcome [2] | outcome [3] | outcome [4] | outcome [5] | Potency [6]

CC#C[C@]1(O)CC[C@H]2[C@@H]3C[C@H](C)C4=CC(=O)CC[C@]4(C)[C@H]3CC[C@@]21C
active: AC50 [4] 39.8 µM
inactive: efficacy [1] 83.4% | outcome [2] | outcome [3] | outcome [5] | Potency [6]

CNC[C@H](O)c1ccc(O)c(O)c1
inactive: efficacy [1] 27.1% | outcome [2] | outcome [3] | outcome [4] | outcome [5]

CC[C@H]1C[C@H]2[C@@H]3CCC4=CC(=O)CC[C@@H]4[C@H]3CC[C@]2(C)[C@H]1O
inactive: efficacy [1] 63.1% | outcome [2] | outcome [5] | Potency [6]
active: AC50 [3] 15.8 µM | AC50 [4] 15.8 µM

O=C(CCCN1CCN(c2ccccn2)CC1)c1ccc(F)cc1
inactive: efficacy [1] 28.5% | outcome [2] | outcome [3] | outcome [4] | outcome [5]

CC/C(=C(/CC)c1ccc(O)cc1)c1ccc(O)cc1
inactive: efficacy [1] 26.9% | outcome [2] | outcome [3] | outcome [4] | outcome [5]

CCCCC/C=C\C/C=C\CCCCCCCC(=O)NC(C)c1ccccc1 (centres undefined)
active: AC50 [4] 39.8 µM
inactive: efficacy [1] 130% | outcome [2] | outcome [3] | outcome [5]

CC(=O)[C@@]1(O)CC[C@H]2[C@@H]3C[C@H](C)C4=CC(=O)CC[C@]4(C)[C@H]3CC[C@@]21C
inactive: efficacy [1] 52.6% | outcome [2] | outcome [3] | outcome [4] | outcome [5]

CCOC(=O)OCC/C(SC(=O)OCC)=C(\C)N(C=O)Cc1cnc(C)nc1N
inactive: efficacy [1] 26.7% | outcome [2] | outcome [3] | outcome [4] | outcome [5]

O=C(Nc1ccc(S(=O)(=O)N2CCOCC2)cc1)c1cc(Cl)ccc1NS(=O)(=O)c1ccc(Cl)s1
active: AC50 [4] 39.8 µM
inactive: efficacy [1] 119% | outcome [2] | outcome [3] | outcome [5]

C[C@]12CC[C@H]3[C@@H](CCC4=CC(=O)CC[C@@]43C)[C@@H]1CC[C@@H]2C(=O)CO
inactive: efficacy [1] 61.9% | outcome [2] | outcome [3] | outcome [4] | outcome [5]

C[C@]12Cc3nonc3C[C@@H]1CC[C@@H]1[C@@H]2CC[C@@]2(C)[C@H]1CC[C@]2(C)O
active: AC50 [2] 15.8 µM | AC50 [3] 17.8 µM | AC50 [4] 17.8 µM
inactive: efficacy [1] 48.4% | Potency [6]

Cc1cc(C)c(/C=C2\C(=O)Nc3ccccc32)[nH]1
inactive: efficacy [1] 78.6% | outcome [2] | outcome [3] | outcome [5]
active: AC50 [4] 35.5 µM

CCCCCOc1ccccc1/C(=C\SC)n1ccnc1
inactive: efficacy [1] 106% | outcome [2] | outcome [3] | outcome [4] | outcome [5]
